Assay results reported in PubChem BioAssay AID1159580 (chemical genetic matrix, 2015).
Among all 5,500 compounds or so, about 2,000 (36%) were called active. Not shown: some 18% with an inconclusive outcome. Rule as the data show it: active = normalized growth mostly below about 0.91 (no sharp cut-off); inconclusive = no clear call, values can overlap the other calls; inactive = mostly above about 0.92. Some of the results follow.

Experiment: chemical genetic growth profiling, strain panel (AID 1159580);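 also: tested at 20 µM; growth read once vehicle control cultures reached saturation at 30 °C; 1 = growth at the plate median or of vehicle wells; lower values mean less growth of the strain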
Settings: growth OD

Measured: normalized growth

COC(=O)c1ccccc1-n1cccc1C(=O)OC
inactive: S. cerevisiae deletion strains, locus YAL013W, strain DEP1, stronger effect = lower value 0.981 | S. cerevisiae deletion strains, locus YBR229C, strain ROT2, stronger effect = lower value 0.975 | S. cerevisiae deletion strains, locus YDL101C, strain DUN1, stronger effect = lower value 0.971 | S. cerevisiae deletion strains, locus YDL134C, strain PPH21, stronger effect = lower value 0.997 | S. cerevisiae deletion strains, locus YDR150W, strain NUM1, stronger effect = lower value 1.01 | S. cerevisiae deletion strains, locus YEL061C, strain CIN8, stronger effect = lower value 0.994 | S. cerevisiae deletion strains, locus YGR078C, strain PAC10, stronger effect = lower value 0.982 | S. cerevisiae deletion strains, locus YGR229C, strain SMI1, stronger effect = lower value 1.02 | S. cerevisiae deletion strains, locus YHR030C, strain SLT2, stronger effect = lower value 1.04 | S. cerevisiae deletion strains, locus YHR087W, strain rtc3, stronger effect = lower value 0.96 | S. cerevisiae deletion strains, locus YJL187C, strain SWE1, stronger effect = lower value 0.996 | S. cerevisiae deletion strains, locus YJR043C, strain POL32, stronger effect = lower value 0.993 | S. cerevisiae deletion strains, locus YJR075W, strain HOC1, stronger effect = lower value 1.05 | S. cerevisiae deletion strains, locus YLR039C, strain RIC1, stronger effect = lower value 0.97 | S. cerevisiae deletion strains, locus YLR058C, strain SHM2 (second series), stronger effect = lower value 0.989 | S. cerevisiae deletion strains, locus YLR085C, strain ARP6, stronger effect = lower value 1.03 | S. cerevisiae deletion strains, locus YLR262C, strain YPT6, stronger effect = lower value 0.973 | S. cerevisiae deletion strains, locus YML094W, strain GIM5, stronger effect = lower value 0.957 | S. cerevisiae deletion strains, locus YMR219W, strain ESC1, stronger effect = lower value 0.99 | S. cerevisiae deletion strains, locus YMR263W, strain SAP30, stronger effect = lower value 1.02 | S. cerevisiae deletion strains, locus YNL153C, strain GIM3, stronger effect = lower value 1 | S. cerevisiae deletion strains, locus YNL298W, strain CLA4 (second series), stronger effect = lower value 0.988 | S. cerevisiae deletion strains, locus YNL322C, strain KRE1, stronger effect = lower value 0.992 | S. cerevisiae deletion strains, locus YNR030W, strain Alg12, stronger effect = lower value 0.973 | S. cerevisiae deletion strains, locus YOL006C, strain TOP1, stronger effect = lower value 0.969 | S. cerevisiae deletion strains, locus YPL055C, strain LGE1, stronger effect = lower value 0.972 | S. cerevisiae deletion strains, locus YPL241C, strain CIN2, stronger effect = lower value 0.969 | S. cerevisiae deletion strains, locus YPR135W, strain CTF4, stronger effect = lower value 0.943 | S. cerevisiae strains, strain wild type, stronger effect = lower value 0.993
